PubChem BioAssay (NCI)
The panel holds about 83,000 compounds, 20% with a hit somewhere; the sample as a whole holds those more often.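 Percent growth is the endpoint: 0 to 100 indicates growth inhibition (40 means 60% inhibition), 0 means no net growth, and negative values indicate cell death.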 Unmarked numbers belong to inactive results. Active and inactive are the calls of the source. How the source made its calls: active means growth percent below 10; inactive means the rest.

system: NCI/ADR-RES ovarian; assay: NCI-60 one-dose screen, 48 h (100 = growth as untreated, 0 = no growth, -100 = all killed); settings: 10 µM unless noted

Row | Compound | growth
1 | CC12CCC3C(CCC4CC(=O)/C(=C\O)CC43C)C1CCC(=O)O2 (configuration not stated) | 96.1%
2 | Nc1ccccc1-c1ccc([N+](=O)[O-])cc1 | 52.2%
3 | CC(C)COCC(CN(Cc1ccccc1)c1ccccc1)N1CCCC1 (configuration not stated) | 65.2%
4 | ClC1=C(Cl)C(Cl)=C(Cl)C1=Cc1ccc(Cl)cc1 | -47.5% (active)
5 | O=C(Cc1ccccn1)C(F)(F)C(F)(F)C(F)(F)F | 104%
6 | CC1=C(C(=O)Nc2ccccc2)C(c2ccc3c(c2)OCCO3)NC(=O)N1 (configuration not stated) | 101%
7 | O=C(/C=C/c1ccccc1)CC(c1ccccc1)N1CCOCC1 (configuration not stated) | 104%
8 | COc1cccc(/C=C2\COc3ccc(O)c(O)c3C2=O)c1OC | 16.9%
9 | Cc1cc(CC(=O)O)n(C)c1C(=O)c1ccc(Cl)cc1 | 97.8%
10 | CCOc1cc(C(C)(C)C)ccc1C1=N[C@H](c2ccc(Cl)cc2)[C@H](c2ccc(Cl)cc2)N1C(=O)N1CCN(CC#Cc2cccc3c2CN([C@@H]2CCC(=O)NC2=O)C3=O)CC1 | 25.9%
11 | CCCCCCCCCCCCCCCCCC1=NC(C)(C)CN1CCO | 55.5%
12 | Clc1ccccc1[C@@H]1C[C@@H]2Cc3cc(Br)c4ccccc4c3N1O2 | 15.4%
13 | CCCCC(C#N)C(N)=O (configuration not stated) | 105%
14 | Cc1cccc(Cl)c1NC(=O)c1ccc2nc(NC(=O)NC3CC(C)(C)NC(C)(C)C3)sc2c1 | 118%
15 | Cc1c(C(N)=O)sc2c1C(=O)N(Cc1ccccc1)C1=NN=C(c3ccc(Cl)cc3)CN12 | 9.99% (active)
16 | ClC1=C(Cl)C(=C2C(Cl)=C(Cl)C(Cl)=C2Cl)C(Cl)=C1Cl | 105%
17 | Clc1ccc(-n2cnc3c(Cl)ncnc32)cc1Cl | 107%
18 | OC(c1cc(C(F)(F)F)nc2c(C(F)(F)F)cccc12)C1CCCCN1 (configuration not stated) | 50.5%
19 | CC[C@]1(O)CC2CN(CCc3c([nH]c4ccccc34)[C@@](C(=O)OC)(c3cc4c(cc3OC)N(C)[C@H]3[C@@](O)(C(=O)OC)[C@H](OC(C)=O)[C@]5(CC)C=CCN6CC[C@]43[C@@H]65)C2)C1 (some centres not stated) | -17.4% (active)
20 | CC1CC(C)/C(=N/NC(N)=O)C(C(O)CC2CCC(=O)NC2=O)C1 (configuration not stated) | 42.6%
21 | CN1C(=O)/C(=C/c2nc(-c3cccc(F)c3)n3ccccc23)c2ccccc21 | 66.4%
22 | O=C1OCCCCCCCCCC#Cc2ccccc21 | 99.7%

system: T-47D breast; assay: as above; settings: 10 µM unless noted

Row | Compound | growth
23 | CCOC(=O)c1ccccc1OC(=O)NNc1ccccc1 | 57.3%
24 | CC(=O)n1c2ccccc2c2ccccc21 | 105%
25 | O=C(/C=C/c1cc2ccccc2[nH]c1=O)c1ccc(O)cc1 | 66.1%
26 | COc1ccc(-c2c(-c3cc(OC)c(OC)c(OC)c3)noc2N)cc1 | 61.2%
27 | Clc1ccc(-c2nc(-c3cccs3)no2)c(Cl)c1 | 51.7%
28 | CC(C)C/C(=N\NC(=O)c1ccncc1)c1cc(Cl)ccc1O | 25.1%
29 | COc1ccc(/C=N/NC(=O)c2ccc(S(C)(=O)=O)cc2)cc1OC | 96.6%
30 | CO[C@H]1/C=C/O[C@@]2(C)Oc3c(C)c(O)c4c(O)c(c(/C=N/N5CCN(C)CC5)c(O)c4c3C2=O)NC(=O)/C(C)=C\C=C\C(C)[C@H](O)[C@@H](C)[C@@H](O)[C@@H](C)[C@@H](OC(C)=O)[C@@H]1C (some centres not stated) | 107%
31 | COc1cc(/C=C/C(=O)c2ccc(F)cc2)ccc1OCCCCCOc1cc2c(cc1OC)C(=O)N1CCCC1C=N2 (configuration not stated) | -4.98% (active)
32 | CCCCOc1ccc(C(C)(C)c2ccc(OCCCC)cc2)cc1 | 90.2%
33 | CCCCCCCC/C=C/CCCCCCCC1=NC(C)(C)CN1CCO | 0.508% (active)
34 | COc1cc(/C=C2\COc3ccc(O)c(O)c3C2=O)cc(OC)c1 | -12.1% (active)
35 | CCCCCCCC/C=C/CCCCCCCC1=NC(C)(C)CN1CC(C)O (configuration not stated) | 28.6%
36 | O=C1N(C2CCCCC2)C(=O)N1C1CCCCC1 | 43.7%
37 | CC12CCC3C(CCC4CC(=O)/C(=C\O)CC43C)C1CCC(=O)O2 (configuration not stated) | 117%
38 | Nc1ccccc1-c1ccc([N+](=O)[O-])cc1 | 38.6%
39 | CC(C)COCC(CN(Cc1ccccc1)c1ccccc1)N1CCCC1 (configuration not stated) | 66.1%
40 | ClC1=C(Cl)C(Cl)=C(Cl)C1=Cc1ccc(Cl)cc1 | 25.3%

Row | Compound | growth
41 | O=C(Cc1ccccn1)C(F)(F)C(F)(F)C(F)(F)F | 102%
42 | CC1=C(C(=O)Nc2ccccc2)C(c2ccc3c(c2)OCCO3)NC(=O)N1 (configuration not stated) | 101%
43 | O=C(/C=C/c1ccccc1)CC(c1ccccc1)N1CCOCC1 (configuration not stated) | 81.3%
44 | COc1cccc(/C=C2\COc3ccc(O)c(O)c3C2=O)c1OC | 4.89% (active)
45 | CCOc1cc(C(C)(C)C)ccc1C1=N[C@H](c2ccc(Cl)cc2)[C@H](c2ccc(Cl)cc2)N1C(=O)N1CCN(CC#Cc2cccc3c2CN([C@@H]2CCC(=O)NC2=O)C3=O)CC1 | 13.3%
46 | CCCCCCCCCCCCCCCCCC1=NC(C)(C)CN1CCO | -23.9% (active)
47 | COc1ccc(OC)c(/C=C/c2nc(=S)n(-c3ccc(Cl)cc3)[nH]2)c1 | 72.5%
48 | Clc1ccccc1[C@@H]1C[C@@H]2Cc3cc(Br)c4ccccc4c3N1O2 | 65.3%
49 | CCCCC(C#N)C(N)=O (configuration not stated) | 100%
50 | Cc1cccc(Cl)c1NC(=O)c1ccc2nc(NC(=O)NC3CC(C)(C)NC(C)(C)C3)sc2c1 | 54%
51 | Cc1c(C(N)=O)sc2c1C(=O)N(Cc1ccccc1)C1=NN=C(c3ccc(Cl)cc3)CN12 | 63.4%
52 | ClC1=C(Cl)C(=C2C(Cl)=C(Cl)C(Cl)=C2Cl)C(Cl)=C1Cl | 79.5%
53 | Clc1ccc(-n2cnc3c(Cl)ncnc32)cc1Cl | 82.2%
54 | OC(c1cc(C(F)(F)F)nc2c(C(F)(F)F)cccc12)C1CCCCN1 (configuration not stated) | 75.2%
55 | CC1CC(C)/C(=N/NC(N)=O)C(C(O)CC2CCC(=O)NC2=O)C1 (configuration not stated) | 42.5%
56 | CN1C(=O)/C(=C/c2nc(-c3cccc(F)c3)n3ccccc23)c2ccccc21 | 50.1%
57 | O=C1OCCCCCCCCCC#Cc2ccccc21 | 80.1%
